In PubChem BioAssay (NCI):
Compounds without any hit were thinned out: in the full panel of roughly 83,000, 20% have a hit.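 48-hour exposure, single concentration, 96-well plates; percent growth endpoint where 0 means no net growth. Active: below 10.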 The source made the active and inactive calls.

Assays:
Experiment in all cases: NCI-60 one-dose screen, 48 h (100 = growth as untreated, 0 = no growth, -100 = all killed)
Conditions in all cases: 10 µM unless noted
NCI-H23 lung = system: NCI-H23 lung
NCI-H226 lung = system: NCI-H226 lung
NCI-H322M lung = system: NCI-H322M lung
HOP-62 NSCLC = system: HOP-62 NSCLC
NCI-H460 lung = system: NCI-H460 lung
HOP-92 NSCLC = system: HOP-92 NSCLC
NCI-H522 lung = system: NCI-H522 lung
A549/ATCC NSCLC = system: A549/ATCC NSCLC
786-0 renal = system: 786-0 renal
COLO 205 colon = system: COLO 205 colon
DU-145 prostate = system: DU-145 prostate
K-562 leukemia = system: K-562 leukemia
MALME-3M melanoma = system: MALME-3M melanoma
MDA-MB-231 breast = system: MDA-MB-231 breast
RXF 393 renal = system: RXF 393 renal
SF-268 CNS = system: SF-268 CNS
SF-295 CNS = system: SF-295 CNS
SF-539 CNS = system: SF-539 CNS
UACC-257 melanoma = system: UACC-257 melanoma
M14 melanoma = system: M14 melanoma

Measured: growth

CCCC(O)Cn1ncc(C(=O)OCC)c1NC(=O)NCc1ccccc1F (stereo not drawn)
inactive: NCI-H23 lung 81.1% | NCI-H226 lung 96.8% | NCI-H322M lung 95.6% | HOP-62 NSCLC 105% | NCI-H460 lung 97.8% | HOP-92 NSCLC 92.1% | NCI-H522 lung 57% | A549/ATCC NSCLC 82.4% | 786-0 renal 95.6% | COLO 205 colon 116% | DU-145 prostate 99.7% | K-562 leukemia 66.7% | MALME-3M melanoma 98.9% | MDA-MB-231 breast 91.3% | RXF 393 renal 101% | SF-268 CNS 96.3% | SF-295 CNS 89.9% | SF-539 CNS 107% | UACC-257 melanoma 72.4% | M14 melanoma 93.1%

OCCCC1CCN(C(Cc2ccccc2)c2ccccc2)CC1 (stereo not drawn)
inactive: NCI-H23 lung 102% | NCI-H226 lung 102% | NCI-H322M lung 93.7% | HOP-62 NSCLC 87.2% | NCI-H460 lung 106% | HOP-92 NSCLC 80.6% | NCI-H522 lung 43.9% | A549/ATCC NSCLC 73.3% | 786-0 renal 82.5% | COLO 205 colon 79.9% | DU-145 prostate 103% | K-562 leukemia 113% | MALME-3M melanoma 93.8% | MDA-MB-231 breast 97.8% | RXF 393 renal 111% | SF-268 CNS 90.6% | SF-295 CNS 98.7% | SF-539 CNS 85.6% | UACC-257 melanoma 96.4% | M14 melanoma 88.8%

O=C1CNC(c2ccccc2)C(c2ccccc2)N1 (stereo not drawn)
inactive: NCI-H23 lung 85.2% | NCI-H226 lung 99.4% | NCI-H322M lung 103% | HOP-62 NSCLC 121% | NCI-H460 lung 103% | HOP-92 NSCLC 86.3% | NCI-H522 lung 88.6% | A549/ATCC NSCLC 93.5% | 786-0 renal 92.4% | COLO 205 colon 115% | DU-145 prostate 102% | K-562 leukemia 120% | MALME-3M melanoma 86.9% | MDA-MB-231 breast 100% | RXF 393 renal 98.3% | SF-268 CNS 110% | SF-295 CNS 109% | SF-539 CNS 100% | UACC-257 melanoma 102% | M14 melanoma 97.4%

O=C(Cn1c(=O)sc2ccccc21)NNS(=O)(=O)c1ccccc1[N+](=O)[O-]
inactive: NCI-H23 lung 98.6% | NCI-H226 lung 101% | NCI-H322M lung 104% | HOP-62 NSCLC 108% | NCI-H460 lung 108% | HOP-92 NSCLC 104% | NCI-H522 lung 88.5% | A549/ATCC NSCLC 103% | 786-0 renal 104% | COLO 205 colon 110% | DU-145 prostate 105% | K-562 leukemia 98.9% | MALME-3M melanoma 99.9% | MDA-MB-231 breast 104% | RXF 393 renal 119% | SF-268 CNS 97% | SF-295 CNS 103% | SF-539 CNS 99% | UACC-257 melanoma 99.7% | M14 melanoma 99.4%

Cc1ccc(Sc2nnc(/N=C3\C(=O)Nc4ccccc43)s2)cc1
inactive: NCI-H23 lung 107% | NCI-H226 lung 106% | NCI-H322M lung 97.1% | HOP-62 NSCLC 96.5% | NCI-H460 lung 104% | HOP-92 NSCLC 96.4% | NCI-H522 lung 94.6% | A549/ATCC NSCLC 92.1% | 786-0 renal 99.5% | DU-145 prostate 114% | K-562 leukemia 95.5% | MALME-3M melanoma 102% | MDA-MB-231 breast 104% | RXF 393 renal 120% | SF-268 CNS 98.9% | SF-295 CNS 105% | SF-539 CNS 101% | UACC-257 melanoma 94.2%

Cc1nc2sc(C(=O)Nc3ccccc3)c(N)c2cc1C(=O)c1ccccc1
active: NCI-H460 lung 6.08% | COLO 205 colon -25% | RXF 393 renal -0.48% | SF-295 CNS -9.52%
inactive: NCI-H23 lung 64.4% | NCI-H226 lung 31.3% | NCI-H322M lung 39.4% | HOP-62 NSCLC 34.5% | HOP-92 NSCLC 59.8% | NCI-H522 lung 50.2% | A549/ATCC NSCLC 23.7% | 786-0 renal 44.4% | DU-145 prostate 56.1% | K-562 leukemia 32.4% | MALME-3M melanoma 68.3% | MDA-MB-231 breast 58% | SF-268 CNS 47.8% | SF-539 CNS 33.4% | UACC-257 melanoma 49.8% | M14 melanoma 39.8%

COC1=CC(c2ccc[nH]2)=N/C1=C\c1[nH]c(C)c(C(=O)OCc2ccccc2)c1C
inactive: DU-145 prostate 12.1%
active: NCI-H23 lung -15.7% | NCI-H226 lung -25.2% | NCI-H322M lung -11% | HOP-62 NSCLC -43.2% | NCI-H460 lung -11.8% | HOP-92 NSCLC -26.3% | NCI-H522 lung -59.6% | A549/ATCC NSCLC -26.8% | 786-0 renal -49.2% | COLO 205 colon -82% | K-562 leukemia 2.63% | MALME-3M melanoma -76.7% | MDA-MB-231 breast -65.1% | RXF 393 renal -18.1% | SF-268 CNS 0.9% | SF-295 CNS -79.3% | SF-539 CNS -63.4% | UACC-257 melanoma -57.5% | M14 melanoma -73.9%

CC1(C)c2[nH]c3ccccc3c2C[C@]2(C)[C@H]3CC=C4[C@@H]5C[C@@](C)(C(N)=O)CC[C@]5(C)CC[C@@]4(C)[C@]3(C)CC[C@@H]12
inactive: NCI-H23 lung 51.2% | NCI-H226 lung 60.4% | NCI-H322M lung 76.1% | HOP-62 NSCLC 79.5% | NCI-H460 lung 52.6% | HOP-92 NSCLC 80.6% | NCI-H522 lung 52.5% | A549/ATCC NSCLC 53.6% | 786-0 renal 74.5% | COLO 205 colon 58.9% | DU-145 prostate 74% | K-562 leukemia 29.9% | MALME-3M melanoma 68% | MDA-MB-231 breast 65.8% | RXF 393 renal 77.4% | SF-268 CNS 73.2% | SF-295 CNS 53.6% | SF-539 CNS 80.9% | UACC-257 melanoma 52.5% | M14 melanoma 54.6%
